# According to ChEMBL document CHEMBL3988442, “University of Dundee, Small-Polar-MMV Screening Library” (2021):
# About 1,000 (1.4%) of roughly 69,000 compounds showed an effect of 50% or more. Only a selection was taken, and strong results are over-represented in it overall.
# Tested on: Leishmania donovani
# Test: Leishmania intramacrophage assay
# Assay type: functional, organism-based
# Parameters: scale not given: in the data most compounds retested in dose-response had high values
structure (smiles),measurement,setting,value
CN1C(=O)C2(CCN(CC3CC3)CC2)c2ccccc21.O=C(O)C(F)(F)F,Percent Effect,"30 µM, 30.03 µM",16.21%
CN(C)[C@@H]1CCN(C(=O)Cc2ccc(F)cc2)[C@H]1Cc1ccncc1.O=C(O)C(F)(F)F.O=C(O)C(F)(F)F,Percent Effect,"30.3 µM, […]",29.68%
Cc1cccc(CN2CC[C@@H]3[C@@H]2CCN3C(=O)c2ccoc2C)n1.O=C(O)C(F)(F)F.O=C(O)C(F)(F)F,Percent Effect,"30.3 µM, […]",32.03%
Cc1[nH]c(C2(N)CCCCC2)nc(=O)c1C.Cl,Percent Effect,"30.3 µM, […]",27.19%
Cc1cnc(C(=O)N2C[C@H]3CN(Cc4cccnc4)C[C@H]3C2)cn1.O=C(O)C(F)(F)F.O=C(O)C(F)(F)F,Percent Effect,"30.3 µM, […]",19.7%
Cc1noc(C)c1CN1C[C@@H]2C[C@H](C(=O)NCC3CC3)N(C)[C@@H]2C1.O=C(O)C(F)(F)F.O=C(O)C(F)(F)F,Percent Effect,"30.3 µM, […]",-4.016%
CCN1CC2(CC1=O)CN(Cc1ccccn1)CCN(C(C)=O)C2.O=C(O)C(F)(F)F.O=C(O)C(F)(F)F (stereo unspecified),Percent Effect,"30.3 µM, […]",0.8966%
O=C(O)C(F)(F)F.O=C(O)C(F)(F)F.c1ccc(CN2CC[C@H]3CO[C@H](CNc4ncccn4)[C@H]3C2)cc1,Percent Effect,"30.3 µM, […]",8.127%
CN(C)C(=O)CN1CC[C@@H]2O[C@@H](COCc3cccnc3)CC[C@@H]21.O=C(O)C(F)(F)F.O=C(O)C(F)(F)F,Percent Effect,"30.3 µM, […]",38.61%
O=C(O)C(F)(F)F.O=C(O)C(F)(F)F.c1cncc(COC[C@H]2CC[C@H]3[C@H](CCN3Cc3nccs3)O2)c1,Percent Effect,"30.3 µM, […]",98.87%
O=C(O)C(F)(F)F.O=C(O)C(F)(F)F.c1cncc(COC[C@H]2CC[C@H]3[C@H](CCN3Cc3cccs3)O2)c1,Percent Effect,"30 µM, 30.03 µM",31.53%
COc1cc(CNC(C)Cn2cccn2)cc(Cl)c1OC.Cl (stereo unspecified),Percent Effect,30 µM,29.92%
Cc1cc(CN2C[C@@H]3COC[C@]3(CNC(=O)c3ccsc3)C2)no1.O=C(O)C(F)(F)F,Percent Effect,"30.3 µM, […]",18.56%
Cn1cc(N2CCC3(CCN(Cc4cccnc4)C3)C2=O)cn1.O=C(O)C(F)(F)F.O=C(O)C(F)(F)F (stereo unspecified),Percent Effect,"30 µM, 30.03 µM",-14.07%
O=C(O)C(F)(F)F.O=C(c1ccc[nH]1)N1CCC2(CCCN2Cc2cccnc2)CC1,Percent Effect,"30.3 µM, […]",12.17%
Cn1cc(CN2CCC3(CCCN3Cc3cccnc3)CC2)cn1.O=C(O)C(F)(F)F.O=C(O)C(F)(F)F.O=C(O)C(F)(F)F,Percent Effect,"30.3 µM, […]",63.2%
COCCN1C[C@@H]2[C@@H](OC)CCN(C(=O)Cc3ccccc3)[C@@H]2C1.O=C(O)C(F)(F)F,Percent Effect,"30.3 µM, […]",35.25%
COc1cc(C2SCC(=O)Nc3[nH]ncc32)cc(OC)c1OC (stereo unspecified),Percent Effect,"30.3 µM, […]",56.1%
COc1cc(C2SCC(=O)Nc3[nH]ncc32)cc2c1OCO2 (stereo unspecified),Percent Effect,"30.3 µM, […]",1.862%
COc1cc(C2SCC(=O)Nc3[nH]ncc32)c(OC)c2c1OCO2 (stereo unspecified),Percent Effect,"30.3 µM, […]",8.87%
COCCN1C[C@@H]2COC[C@@H](CC(=O)NCc3cccnc3)[C@@H]2C1.O=C(O)C(F)(F)F.O=C(O)C(F)(F)F,Percent Effect,"30.3 µM, […]",44.79%
O=C(O)C(F)(F)F.O=C(O)C(F)(F)F.O=C(c1ccco1)N1CCN2C[C@H](OCc3cccnc3)C[C@H]2C1,Percent Effect,"30.3 µM, […]",15.93%
CC(=O)Nc1cccc(-c2ccccc2CCN)c1,Percent Effect,"30.3 µM, […]",-35.33%
COc1ccccc1CC(=O)N1C[C@H]2CC[C@@H]1CN(Cc1cscn1)C2,Percent Effect,"30.3 µM, […]",-17.19%
Cc1cc(CN2CC[C@H]3C[C@@H](c4nccs4)O[C@@H]3C2)no1,Percent Effect,"30.3 µM, […]",12.1%
Cc1nc(C2(NCc3cccc(F)c3F)CCCCC2)no1,Percent Effect,"30.3 µM, […]",15.79%
CC(C)CCN1C[C@@H]2OCCN(c3ncc(F)cn3)[C@@H]2C1.O=C(O)C(F)(F)F,Percent Effect,"30.3 µM, […]",-5.572%
CNC(C)Cc1ccccc1Sc1ccc(O)cc1.Cl (stereo unspecified),Percent Effect,"30.3 µM, […]",66.06%
O=C(C[C@@H]1COC[C@H]2CN(Cc3cccnc3)C[C@@H]12)NCC1CC1.O=C(O)C(F)(F)F.O=C(O)C(F)(F)F,Percent Effect,"30.3 µM, […]",18.63%
Fc1ccccc1CN1C[C@@H]2OCCN(c3ncccn3)[C@@H]2C1,Percent Effect,"30.3 µM, […]",15.52%
c1ccc(CN2C[C@@H]3OCCN(c4cccnc4)[C@@H]3C2)nc1,Percent Effect,"30.3 µM, […]",55.81%
Cc1ccc(N2CCO[C@H]3CN(Cc4ccncc4)C[C@H]32)nn1.O=C(O)C(F)(F)F.O=C(O)C(F)(F)F.O=C(O)C(F)(F)F,Percent Effect,"30 µM, 30.03 µM",16.14%
C[C@H]1C[C@H]2CN(Cc3ccccn3)CC[C@@H]2O1.O=C(O)C(F)(F)F.O=C(O)C(F)(F)F,Percent Effect,"30.3 µM, […]",19.92%
CC(C)N1CC[C@@H]2OC[C@H](C(=O)Nc3cccnc3)C[C@@H]2C1.O=C(O)C(F)(F)F.O=C(O)C(F)(F)F,Percent Effect,"30.3 µM, […]",-12.98%
O=C(Nc1cccnc1)[C@H]1C[C@H]2OCC[C@H]2N(CC2CC2)C1.O=C(O)C(F)(F)F.O=C(O)C(F)(F)F,Percent Effect,"30.3 µM, […]",5.172%
CC[C@H](C)[C@@H](CO)NC(C)Cc1ccccc1F (stereo partly specified),Percent Effect,"30.3 µM, […]",2.411%
CN1CC[C@@H]2OC[C@H](C(=O)N(C)Cc3ccccn3)C[C@@H]2C1.O=C(O)C(F)(F)F.O=C(O)C(F)(F)F,Percent Effect,"30.3 µM, […]",55.09%
COCCN1CC[C@@H]2CN(Cc3cccnc3OC)C[C@@H]2C1.O=C(O)C(F)(F)F.O=C(O)C(F)(F)F,Percent Effect,"30.3 µM, […]",55.04%
Cc1noc(C)c1CN1CCCC2(CCN(C(=O)NC3CC3)C2)C1.O=C(O)C(F)(F)F (stereo unspecified),Percent Effect,"30 µM, 30.03 µM",17.52%
CN1CCCCC1c1cncc(Cl)n1.Cl (stereo unspecified),Percent Effect,"30.3 µM, […]",9.533%
Cc1cc(CNC2(c3ccccc3)CCCCC2)no1,Percent Effect,"30.3 µM, […]",4.963%
CCCn1cc(C(=O)NCCCC(N)=O)c2ccccc21,Percent Effect,"30.3 µM, […]",41.21%
c1ccc(CN2C[C@@H]3OCCN(CC4CCCO4)[C@@H]3C2)nc1 (stereo partly specified),Percent Effect,"30 µM, 30.03 µM",15.57%
CC(C)N(C)Cc1cncc2c1CCN(Cc1ccoc1)C2.Cl.Cl.Cl,Percent Effect,"30.3 µM, […]",28.71%
CC(C)NC(=O)[C@H]1C[C@H]2NCCO[C@@H]2C1,Percent Effect,"30.3 µM, […]",20.26%
CN(C)c1nccc(N2CCO[C@H]3CN(Cc4ccsc4)C[C@H]32)n1.O=C(O)C(F)(F)F,Percent Effect,"30 µM, 30.03 µM",28.84%
